Screens from PubChem.
MARV entry inh – qHTS for inhibitors of binding or entry into cells for Marburg Virus | Potency, µM (series often up to 37.8 µM), usual class: inhibitors | Marburg virus pseudotyped entry inhibition, cell reporter | 300,000 compounds, 1.8% hits; calls by dose curve; tested in HEK293 cells
HCMV inh – qHTS Assay for inhibitors of the human cytomegalovirus (HCMV) | AID 1259415, 2018 | activity change, negative = inhibition, % at 57.5 µM | HFF cells, HCMV-luciferase reporter, 72 h; stronger effect = lower value | 410,000 compounds, 4.5% hits; in the data active means activity change below about -60%; inconclusive means no clear call, values can overlap the other calls; inactive means above about -39%
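Two-dose cell screen: HFF monolayers treated with compounds and infected with luciferase-expressing HCMV at 1 PFU/cell, 72 h at 37C, then lysed for luciferase measurement.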
Pf growth 48h – Primary qHTS for delayed death inhibitors of the malarial parasite plastid, 48 hour incubation | Potency, µM (highest dose often 28.7 µM), most hits filed as inhibitors | P. falciparum luciferase growth in erythrocytes, 48 h | 310,000 compounds, 5.9% hits | AID 504832, 2011
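Parasite viability was followed by luminescence of a genomically integrated firefly luciferase. Cultures held 0.1% parasitemia at 2% hematocrit (final), incubated under 5% CO2 at 37 C.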
Lassa entry inh – qHTS for Inhibitors of binding or entry into cells for Lassa Virus; 300,000 compounds, 1.2% hits; Lassa virus pseudotype entry inhibition, cell reporter; Potency, µM (doses to about 37.9 µM), usual class: inhibitors; calls by dose curve; tested in HEK293 cells; further: nearly all actives have a fitted effect of over 50% in size
Pf growth 96h – Primary qHTS for delayed death inhibitors of the malarial parasite plastid, 96 hour incubation; Potency, µM (highest dose often 28.7 µM), most hits filed as inhibitors; 320,000 compounds, 6.9% hits; P. falciparum luciferase reporter growth, 96 h
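Plates of compound plus infected erythrocytes (2% hematocrit, 0.05% parasitemia final) incubate 96 hours, 37 C, 5% CO2. Detection reagent added; reduced luminescence from the parasites' luciferase reporter flags inhibition.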
HCV inh – qHTS Assay for Inhibitors of Hepatitis C Virus (HCV); Huh7.5.1 HCVcc-Cre infection, luciferase reporter, 44 h; Potency, µM (top dose mostly 41.8 µM), hits mostly inhibitors; 340,000 compounds, 3.4% hits
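Antiviral activity was scored by luciferase reporter output from cells infected with HCVcc-Cre (~0.5 moi) in presence of compound, 44 h infection period, cells seeded 1,000/well 4 h prior.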
Of the large screens only hits and unclear results are named; the others gave an inactive call. The list is not random: actives were taken first. Their share in the collection is about 14%. Unless noted, the call rests on the fitted dose curve; in most records, active means well fitted inhibition curve with a large enough effect; inconclusive means small, poorly fitted or top-dose-only effect, or another doubt; inactive means no such curve, though single readings can be large or run the other way.

Cc1ccc(NS(=O)(=O)c2ccc(-c3ccc(=O)[nH]n3)o2)cc1Cl	Pf growth 96h 9.28µM
Clc1ccc(C(c2nnnn2C2CCCC2)N2CCN(c3nc4ccccc4s3)CC2)cc1 (configuration not stated)	MARV entry inh inconclusive (no result: Pf growth 48h, Pf growth 96h)
COc1cccc(N(C(=O)c2cccs2)c2nc3ccccc3s2)c1	HCMV inh -101.5, Pf growth 48h inconclusive, Lassa entry inh inconclusive, HCV inh inconclusive (no result: Pf growth 96h)
CCSC1=C(C#N)C(c2cccc(O)c2)CC(=O)N1 (configuration not stated)	none (no result: MARV entry inh, Pf growth 48h, Lassa entry inh)
CC(NC(=O)Nc1ccc(Cl)cc1)C(c1cccs1)N1CCOCC1 (configuration not stated)	Pf growth 48h inconclusive, Pf growth 96h inconclusive (no result: MARV entry inh, Lassa entry inh)
CC(C)CC1NC(=O)N(CC(=O)Nc2ccc(OCc3ccccc3)cc2)C1=O (configuration not stated)	HCV inh inconclusive
COc1ccccc1NS(=O)(=O)c1ccc2oc(SC)nc2c1	HCV inh inconclusive
COc1cccc(C(=O)NCC[N+](C)(C)C)c1	none (no result: MARV entry inh, Pf growth 48h, Lassa entry inh, Pf growth 96h, HCV inh)
N#Cc1ccccc1Sc1ccccc1C(=O)NCC(c1ccco1)N1CCCC1 (configuration not stated)	Pf growth 48h inconclusive, Pf growth 96h inconclusive
O=C(Nc1ccc(F)cc1)C(c1cccc(F)c1)N1CCN(Cc2c(F)cccc2Cl)CC1 (configuration not stated)	none (no result: MARV entry inh, Pf growth 48h, Lassa entry inh, Pf growth 96h, HCV inh)
CNC(=S)N/N=C/c1c2ccccc2c(Cl)c2ccccc12	Pf growth 48h 2.6µM, Pf growth 96h 10µM, HCV inh inconclusive (no result: Lassa entry inh)
CCC(C)CCN1C(Nc2ccccc2)=NC[C@@H]1Cc1ccccc1 (some centres not stated)	HCMV inh -100, Pf growth 48h inconclusive, Pf growth 96h inconclusive (no result: MARV entry inh, Lassa entry inh)
O=c1c2ccccc2sn1-c1ccccc1	MARV entry inh inconclusive, HCMV inh -82.7, Pf growth 48h inconclusive, Lassa entry inh inconclusive, HCV inh inconclusive (no result: Pf growth 96h)
Cc1nn(S(=O)(=O)c2cccs2)c(C)c1Sc1ccc([N+](=O)[O-])cc1	HCMV inh -83.9, Pf growth 48h inconclusive, Lassa entry inh inconclusive, Pf growth 96h inconclusive, HCV inh 10µM
COc1cc(Cl)c(C)cc1NC(=O)CN1CCN(C(=O)c2cccs2)CC1	none (no result: MARV entry inh, Pf growth 48h, Lassa entry inh, Pf growth 96h, HCV inh)
CC(=O)c1c(C)[nH]c(C(=O)NCc2ccccc2Cl)c1C	Pf growth 48h inconclusive, HCV inh 13µM (no result: Pf growth 96h)
O=C(O)c1ccc(/C=C2\SC(=Nc3ccccc3)N(c3ccccc3)C2=O)cc1	HCMV inh inconclusive, Pf growth 96h 0.294µM (no result: MARV entry inh, Lassa entry inh)
CCOC(=O)C1CCN(c2c([N+](=O)[O-])c(C(Cl)Cl)nn2-c2ccccc2)CC1	Pf growth 48h inconclusive, Lassa entry inh 9.2µM, Pf growth 96h inconclusive
O=C1CN(C(=O)COc2ccccc2Cl)c2ccccc2N1	HCMV inh inconclusive, Pf growth 48h inconclusive, Pf growth 96h inconclusive
COc1ccc(C)cc1NC(=O)C(=O)NNC(=O)c1ccco1	Pf growth 96h 1.85µM
O=C1NC(c2ccc3c(c2)OCO3)Nc2ccccc21 (configuration not stated)	Pf growth 96h inconclusive
COc1ccc(OC)c(-n2nnnc2SCC(=O)NCCc2ccccc2)c1	MARV entry inh inconclusive, Pf growth 96h 9.3µM, HCV inh inconclusive
CCOC(=O)OC[C@H]1O[C@H](c2cc(C)cc(C)c2)C=C[C@H]1OC(=O)OCC	none (no result: HCMV inh, Pf growth 48h, Lassa entry inh, Pf growth 96h, HCV inh)
COc1ccccc1N(C(=O)c1snc(C(N)=O)c1N)C(C(=O)NCc1ccccc1)c1ccc(C)o1 (configuration not stated)	Pf growth 48h inconclusive, Lassa entry inh inconclusive
Cc1ccccc1OCC(=O)NC(C)c1ccccc1 (configuration not stated)	HCV inh inconclusive (no result: MARV entry inh, Lassa entry inh)
O=C(NCCN1CCOCC1)c1cc(-c2ccc(Cl)s2)nc2ccccc12	none
COc1ccc(CCNC(=O)c2ccc(S(=O)(=O)N(C)c3ccccc3)cc2)cc1OC	Pf growth 48h inconclusive, Lassa entry inh inconclusive, Pf growth 96h inconclusive, HCV inh inconclusive
CCN(CC)S(=O)(=O)c1ccc(-c2nnc(SCC(=O)Nc3nc(C)cs3)o2)cc1	none (no result: Pf growth 48h)
COc1cccc2c1C(=O)c1c(O)c3c(c(O)c1C2=O)CC(O)(C(C)=NO)CC3OC1CC(N)C(O)C(C)O1 (configuration not stated)	MARV entry inh inconclusive, HCMV inh -100, Lassa entry inh inconclusive, HCV inh inconclusive (no result: Pf growth 48h, Pf growth 96h)
COc1ccc(C(c2nnnn2C(C)(C)C)N2CCN(c3nc4ccccc4s3)CC2)cc1OC (configuration not stated)	MARV entry inh inconclusive, Pf growth 48h 5.22µM, Pf growth 96h inconclusive
Nc1[nH]c(C(=O)c2ccccc2)c(-c2ccccc2Cl)c1C(=O)c1ccccc1	none (no result: MARV entry inh, Pf growth 48h, Lassa entry inh, Pf growth 96h, HCV inh)
Cc1cc(C)cc(C(=O)N2CCN(Cc3ccc4c(c3)OCO4)CC2)c1	MARV entry inh inconclusive
CCN(CC)CCNc1c2c(c(C#N)c3nc4ccccc4n13)CCCC2	Pf growth 48h 10µM, HCV inh inconclusive (no result: Pf growth 96h)
COc1ccc(NC2c3ccccc3C(=O)N2Cc2ccc3c(c2)OCO3)cc1 (configuration not stated)	MARV entry inh inconclusive, Pf growth 48h inconclusive
CCOc1cccc(/C=N/NC(=S)Nc2ccccc2[N+](=O)[O-])c1O	HCMV inh -70.2, Pf growth 96h inconclusive (no result: MARV entry inh, Lassa entry inh)
O=C(C1=C[C@@H](c2ccc(Br)cc2)C[C@@H](OCCCCO)O1)N1CCN(Cc2ccc3c(c2)OCO3)CC1	Pf growth 48h 4.15µM, Pf growth 96h 4.15µM, HCV inh inconclusive (no result: MARV entry inh, Lassa entry inh)
COC(=O)CNC(=O)C1CCN(S(=O)(=O)c2cccc3nsnc23)CC1	Pf growth 96h 13µM, HCV inh inconclusive
CCC(=O)N1CCN(c2ccc(NC(=O)c3cc4ccccc4o3)cc2Cl)CC1	MARV entry inh 11µM, HCMV inh -104, Pf growth 48h inconclusive, Lassa entry inh inconclusive, HCV inh 11µM
Cc1cc(C)c2c(CC(=O)NC(C)C)coc2c1	HCMV inh -61.2
CCOc1ccc(N2C(=O)c3cccnc3C2=O)cc1	Pf growth 96h 1.9µM
O=C(COC(=O)c1ccccc1F)NCc1ccc2c(c1)OCO2	none (no result: MARV entry inh, Pf growth 48h, Lassa entry inh, Pf growth 96h)
COc1cccc(C(=O)Nc2cc(OC)ccc2NC(=O)c2ccco2)c1	Lassa entry inh inconclusive, Pf growth 96h inconclusive, HCV inh inconclusive
NS(=O)(=O)c1ccc(CNC(=S)NC2CCCC2)cc1	MARV entry inh inconclusive, Pf growth 96h 13.1µM
Cc1nnn(-c2nonc2N)c1C(=O)N/N=C/c1cccc2ccccc12	MARV entry inh inconclusive, HCMV inh -65.1, HCV inh inconclusive
COc1ccc(NC(=O)CSc2nc(C3CC3)nc3ccccc23)cc1	MARV entry inh inconclusive, HCMV inh inconclusive, Lassa entry inh inconclusive, HCV inh 11.2µM
C=CCN1C(=O)c2ccc(C(=O)OCC(=O)N(CC)c3c(N)n(Cc4ccccc4)c(=O)[nH]c3=O)cc2C1=O	none (no result: MARV entry inh, Pf growth 48h, Lassa entry inh, Pf growth 96h)
O=C(NCCN1CCOCC1)c1cc(-c2ccccc2Cl)nc2ccccc12	Pf growth 96h 9.3µM
